Active and inactive are the calls of the source. Rule for the calls: active = hit-call score of the fitted dose curve at least 0.9, where 1 is the maximum; inactive = score below 0.9.

Read-out in the assay: Transforming Growth Factor (TGFB1), TGFB1 (gene 7040)
Briefly: LTEA_HepaRG_TGFB1: Life Technologies and Expression Analysis (LTEA) Assay for Transforming Growth Factor (TGFB1) Transporter using HepaRG (AID 2283533). Particulars: mRNA level, 48 h; actives raise or lower the signal. The procedure, abridged: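 Differentiated HepaRG cells exposed 48 hr in serum-free induction medium to eight half-log concentrations up to 100 uM (0.5% DMSO), duplicate; TGFB1 mRNA by TaqMan qRT-PCR normalised to ACTB, GAPDH, POLR2A; bidirectional fit against DMSO.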
For `CCOC(=O)C(C)Oc1ccc(Oc2cnc3cc(Cl)ccc3n2)cc1` (stereo unspecified), the molecule was called inactive.
Regarding `CC(C)(c1ccc(O)cc1)c1ccc(O)cc1`, the molecule was called inactive.
Still for that read-out and setting: the entry for `COc1c(Cl)ccc(Cl)c1C(=O)O` is “inactive”; for `O=C(c1ccccc1)C1CCCCC1` it is “inactive”.
The term AC50 denotes the concentration at which the activity in the assay is half-maximal. For `CC(=O)[C@H]1CC[C@H]2[C@@H]3CCC4=CC(=O)CC[C@]4(C)[C@H]3CC[C@]12C`, the AC50 is 91.8 µM (active).
On to `COC(=O)c1ccc(I)cc1S(=O)(=O)NC(=O)Nc1nc(C)nc(OC)n1`, for which the result was inactive.
In the case of `C#CCOC(=O)[C@@H](C)Oc1ccc(Oc2ncc(Cl)cc2F)cc1`, the result was inactive.
Same read-out and setting: the entry for `COCCO` is “inactive”.
Regarding `CCN(Cc1c(F)cccc1Cl)c1c([N+](=O)[O-])cc(C(F)(F)F)cc1[N+](=O)[O-]`, the outcome was inactive.
On to `CCCOC(=O)c1ccc(C(=O)OCCC)nc1`, for which the outcome was inactive.
For the molecule `CCCCCCC(C)OC(=O)COc1nc(F)c(Cl)c(N)c1Cl` (stereo unspecified), the molecule was called inactive.
For `C[C@]12CC[C@@H]3c4ccc(O)cc4C[C@@H](CCCCCCCCCS(=O)CCCC(F)(F)C(F)(F)F)[C@H]3[C@@H]1CC[C@@H]2O` (stereo partly specified), the AC50 is 0.121 µM (active).
On to `O=C(O)c1ccccc1`, for which the outcome was inactive.
Take `CCCCCOC(=O)COc1cc(N2C(=O)C3=C(CCCC3)C2=O)c(F)cc1Cl`: the result was inactive.
Consider `CCCCOCCOCCOCc1cc2c(cc1CCC)OCO2`, for which the outcome was inactive.
With `CCOC(=O)C(C)Oc1ccc(Oc2nc3ccc(Cl)cc3o2)cc1` (stereo unspecified), the outcome was inactive.
As to `CCCCOC(=O)[C@@H](C)Oc1ccc(Oc2ccc(C(F)(F)F)cn2)cc1`, the molecule was classed as inactive.
As for `S=C([S-])NCCNC(=S)[S-].[Mn+2]`, the molecule was called inactive.
As for `C=CCOC(Cn1ccnc1)c1ccc(Cl)cc1Cl` (stereo unspecified), the molecule was classed as inactive.
On to `CCN(CC)C(=O)c1cccc(C)c1`, for which the molecule was called inactive.
For `N[C@@H](Cc1cc(I)c(Oc2ccc(O)c(I)c2)c(I)c1)C(=O)O`, the AC50 is 63.2 µM (active).
As for `O=C(Nc1ccc([N+](=O)[O-])cc1Cl)c1cc(Cl)ccc1O`, the AC50 is 3.95 µM (active).
In the case of `CCSC(=O)N(CC(C)C)CC(C)C`, the call was inactive.
In the case of `CCCN(CCC)c1c([N+](=O)[O-])cc(C(F)(F)F)c(N)c1[N+](=O)[O-]`, the AC50 is 50 µM (active).
For the molecule `COC(=O)CSc1cc(N=c2sc(=O)n3n2CCCC3)c(F)cc1Cl`, the call was inactive.
Take `S=C(S)NCCNC(=S)S.[Mn+2].[S-]C([S-])=NCCN=C([S-])[S-].[Zn+2]`: the molecule was called inactive.

(Values after PubChem BioAssay (EPA / NIEHS).)
